Test results taken from PubChem BioAssay (NCI).
“And” between values parts separate entries of the source, which are not always exact repeats. Identical values can stand only once. About 79,000 compounds went through this panel and 15% of them were active in at least one assay; those are over-represented in the sample as a whole. Cut-off read from the data, not from the text of the source: active = growth inhibition above about 70%; inactive = the rest.

Columns and labels:
[1] = NCI Yeast Anticancer Drug Screen. Data for the rad50 strain (AID 155);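 note: 0% = growth of vehicle-only cultures of the same strain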; settings: S. cerevisiae rad50 strain growth inhibition; at 50.0 µM; hits give high values
Procedure, shortened: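 Vehicle-treated cultures provide the reference for the growth inhibition reported for compound-exposed, repair-deficient yeast.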

[2] = NCI Yeast Anticancer Drug Screen. Data for the mec2-1 strain (AID 157); settings: S. cerevisiae mec2-1 strain, at 50.0 µM, hits give high values
Procedure, shortened: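 Vehicle-treated cultures served as reference for growth inhibition of compound-exposed mec2-1 yeast.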

[3] = NCI Yeast Anticancer Drug Screen. Data for the sgs1 mgt1 strain (AID 161);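 note: 0% = growth of cultures given vehicle only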; settings: S. cerevisiae sgs1 mgt1 strain, at 50.0 µM, hits give high values
Procedure, shortened: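 Inhibition of yeast growth, normalised to vehicle-treated controls, is reported for a strain bearing genetic alterations in DNA damage repair.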

[4] = NCI Yeast Anticancer Drug Screen. Data for the cln2 rad14 strain (AID 165);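 note: 0% = growth equal to vehicle treated cultures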; settings: S. cerevisiae cln2 rad14 strain, at 50.0 µM, hits give high values
Procedure, shortened: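 Each compound was tested on cln2 rad14 yeast. Inhibition of growth was calculated against vehicle-exposed controls.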

[5] = NCI Yeast Anticancer Drug Screen. Data for the bub3 strain (AID 167); settings: S. cerevisiae bub3 mutant strain, at 50.0 µM, hits give high values
Procedure, shortened: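 Mutant yeast screening strain plus compound; vehicle-treated cultures serve as the 0% inhibition reference.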

[6] = NCI Yeast Anticancer Drug Screen. Data for the mlh1 rad18 strain (AID 175); settings: S. cerevisiae mlh1 rad18 strain growth inhibition; at 50.0 µM; hits give high values
Procedure, shortened: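 Vehicle-treated cultures served as the reference for growth inhibition in a yeast strain carrying DNA damage repair alterations exposed to each compound.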

Measured: growth inhibition

CCCCCCC1OCC(CC)C(CCC)O1 (configuration not stated)
inactive: [1] 24.4% and 2% | [2] 23.6% and 6.9% | [3] 17.1% and -6.05% | [4] -12.2% and -9.7% | [5] 17.2% and 15.2% | [6] 30.4% and -9.4%

CCC(C)C(N)C(=O)O (configuration not stated)
inactive: [1] -39.2% and 2.9% | [2] -31.7% and -21.1% | [3] -17.4% and -2.15% | [4] -29.3% and 5.4% | [5] -14.1% and 4.05% | [6] -28.9% and 5.5%

CCCCCCCCCCCCc1ccccc1
inactive: [1] 2.15% and 17.9% | [2] 4.1% and 11.4% | [3] -4.15% and 2.6% | [4] 5.25% and -55.8% | [5] 18.2% and -19.8% | [6] 16.1% and -0.6%

Nc1cc(=O)[nH][nH]1
inactive: [1] -11.7% and -11.5% | [2] -9.65% and -5.8% | [3] -2.15% and -22.4% | [4] -5.9% and -7.35% | [5] -17.8% and -0.2% | [6] -15.8% and -9.2%

CC(=O)OCC1OC(Sc2nc(-c3ccc(Cl)cc3)c(C#N)c(=O)n2C2OC(COC(C)=O)C(OC(C)=O)C(OC(C)=O)C2OC(C)=O)C(OC(C)=O)C(OC(C)=O)C1OC(C)=O (configuration not stated)
inactive: [1] 8.9% and 6.85% | [2] 7.4% and -3.8% | [3] 9.7% and -9.1% | [4] -18.6% and -12.2% | [5] 9.75% and -7.95% | [6] 2.8% and -46.5%

Oc1ccc2ccccc2c1CNCc1c(O)ccc2ccccc12
inactive: [1] -1.45% and 2.85% | [2] -7.9% and -34.8% | [3] 6% and 1.7% | [4] -23.4% and -2.4% | [5] 26.5% and -20.8% | [6] -8.15% and -9.85%

NC1CCC(N)CC1 (configuration not stated)
inactive: [1] 7.75% and 9.05% | [2] 10% and -5.85% | [3] 0.2% and 0.75% | [4] -11.8% and -16.1% | [5] 8.65% and 10.4% | [6] -6.35% and 1.4%

COc1ccc(C(C)=O)cc1OC
inactive: [1] -0.95% and 6.35% | [2] -7.9% and -3.4% | [3] -1.4% and -3.3% | [4] 2.75% and -6.5% | [5] 3.25% and 2.6% | [6] -4.15% and 1.65%

CC(=O)Nc1ccc(-c2ccc(NC(C)=O)cc2)cc1
inactive: [1] -24.2% and -15.2% | [2] -41.9% and -24.6% | [3] -26.9% and -0.95% | [4] -182% and -42.9% | [5] -24.4% and -1.45% | [6] -10.1% and -21.2%

NC1CCCCCCC1
inactive: [1] 4.85% and 5.55% | [2] -4.95% and 2.2% | [3] 0.75% and 3.8% | [4] -4.2% and 1% | [5] 9.85% and 3.6% | [6] 0.55% and 2.7%

NC(N)=NC(N)=Nc1ccc(S(N)(=O)=O)cc1
inactive: [1] 21.6% and 10.5% | [2] 14.7% and 4.3% | [3] 13.4% and 14.7% | [4] -13.8% and -48.6% | [5] 34.2% and -9.8% | [6] 34.2% and 18.5%

CCCCc1c(C#N)c(=O)n2c(N)c(C(=O)OCC)cnc2c1SC
inactive: [1] -8.45% and 11.1% | [2] -3.4% and 14.9% | [3] 8.3% and -12.1% | [4] -7.6% and -34% | [5] 5.65% and -7.9% | [6] 9.15% and -5.05%

OCC(O)C(O)C(O)c1cnn(-c2ccccc2)n1 (configuration not stated)
inactive: [1] 8.95% and 4.85% | [2] -5.4% and 1.9% | [3] -4.6% and -4.7% | [4] 1.75% and -3.7% | [5] -2.85% and -8.2% | [6] 14.6% and -0.05%

O=[N+]([O-])c1ccc(S(=O)(=O)Cl)cc1
inactive: [1] 53.2% and 20.5% | [2] -3.75% and 6.75% | [3] 30.9% and 44.5% | [4] 35.8% and 23.1% | [5] 28.1% and 6.15% | [6] 52% and 52.5%

CCOC(=O)CNC(=O)C(Cc1ccccc1)NC(=O)c1ccccc1N (configuration not stated)
inactive: [1] 14% and 12.7% | [2] -1.7% and -2.6% | [3] -0.1% and 9.95% | [4] -5.4% and -6.3% | [5] 8.7% and 4.45% | [6] 7.25% and 4.15%

CC(=O)NC(C(=O)O)=C(C)C
inactive: [1] -9.2% and 18% | [2] -7.55% and -6.25% | [3] -1.45% and 13.9% | [4] -16.9% and 16.8% | [5] 7.95% and 2.25% | [6] -5.2% and 27.9%

COC1C(OC(C)=O)CC(=O)OC(C)C/C=C/C=C\C(O)C(C)CC(CC=O)C1OC1OC(C)C(OC2CC(C)(O)C(OC(=O)CC(C)C)C(C)O2)C(N(C)C)C1O (configuration not stated)
inactive: [1] -0.2% and -2.9% | [2] -10.4% and -25.7% | [3] -22.6% and -34% | [4] -4.95% and 4.75% | [5] -27.1% and -30.9% | [6] -2% and -6.85%
